# Assays:
# [1] = biological target: Tyrosine-protein kinase SYK (Homo sapiens) (UniProt P43405); conditions: at 10 µM
# [2] = biological target: T1, Mitogen-activated protein kinase kinase kinase 7 (Homo sapiens) (UniProt O43318); conditions: at 1 µM
# T1 sequence (whole entry): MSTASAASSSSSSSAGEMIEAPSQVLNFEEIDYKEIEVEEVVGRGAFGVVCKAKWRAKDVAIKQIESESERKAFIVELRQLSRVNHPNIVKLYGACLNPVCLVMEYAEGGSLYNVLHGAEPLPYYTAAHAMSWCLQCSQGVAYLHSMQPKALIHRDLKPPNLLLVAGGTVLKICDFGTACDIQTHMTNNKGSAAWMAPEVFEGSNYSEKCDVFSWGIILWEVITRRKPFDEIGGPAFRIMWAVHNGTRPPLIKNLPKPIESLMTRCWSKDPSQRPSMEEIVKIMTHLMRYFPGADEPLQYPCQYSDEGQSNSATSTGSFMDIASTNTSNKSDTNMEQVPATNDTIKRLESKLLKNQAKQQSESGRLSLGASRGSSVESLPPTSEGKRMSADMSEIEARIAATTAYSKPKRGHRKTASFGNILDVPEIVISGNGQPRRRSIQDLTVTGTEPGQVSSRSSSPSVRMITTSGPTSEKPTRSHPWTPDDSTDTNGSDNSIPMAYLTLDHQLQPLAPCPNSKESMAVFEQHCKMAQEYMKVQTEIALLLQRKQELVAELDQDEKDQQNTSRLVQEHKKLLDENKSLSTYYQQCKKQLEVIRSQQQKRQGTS
# [3] = biological target: T1, Mitogen-activated protein kinase kinase kinase 7 (Homo sapiens); conditions: at 10 µM
# [4] = biological target: T2, Serine/threonine-protein kinase TAO1 (Homo sapiens) (UniProt Q7L7X3); conditions: at 1 µM
# T2 sequence (whole entry): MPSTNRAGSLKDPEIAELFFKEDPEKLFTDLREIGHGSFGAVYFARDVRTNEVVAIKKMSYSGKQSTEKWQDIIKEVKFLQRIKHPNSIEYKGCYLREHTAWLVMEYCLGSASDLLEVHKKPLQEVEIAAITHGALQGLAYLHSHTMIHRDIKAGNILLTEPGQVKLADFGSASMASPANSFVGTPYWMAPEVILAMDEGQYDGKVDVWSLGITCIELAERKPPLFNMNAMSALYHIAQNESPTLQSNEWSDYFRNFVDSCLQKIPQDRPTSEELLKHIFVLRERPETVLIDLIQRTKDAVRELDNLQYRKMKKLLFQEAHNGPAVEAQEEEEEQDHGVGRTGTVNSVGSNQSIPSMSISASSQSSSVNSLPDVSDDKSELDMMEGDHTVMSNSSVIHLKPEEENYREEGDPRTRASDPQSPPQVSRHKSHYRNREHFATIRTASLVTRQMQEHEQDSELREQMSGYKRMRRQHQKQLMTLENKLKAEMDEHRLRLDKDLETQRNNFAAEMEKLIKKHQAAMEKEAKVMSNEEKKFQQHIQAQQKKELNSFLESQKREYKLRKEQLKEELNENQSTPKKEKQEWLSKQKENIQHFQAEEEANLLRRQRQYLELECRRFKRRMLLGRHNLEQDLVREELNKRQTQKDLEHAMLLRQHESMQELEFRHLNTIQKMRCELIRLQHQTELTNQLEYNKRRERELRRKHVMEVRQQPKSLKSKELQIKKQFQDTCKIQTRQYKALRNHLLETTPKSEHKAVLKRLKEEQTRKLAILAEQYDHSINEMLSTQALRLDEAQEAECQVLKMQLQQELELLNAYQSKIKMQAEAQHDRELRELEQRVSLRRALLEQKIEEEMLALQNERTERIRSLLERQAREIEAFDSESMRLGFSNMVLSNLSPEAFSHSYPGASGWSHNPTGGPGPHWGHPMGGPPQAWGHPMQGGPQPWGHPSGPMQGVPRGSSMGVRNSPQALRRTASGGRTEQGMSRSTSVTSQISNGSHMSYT
# [5] = biological target: T2, Serine/threonine-protein kinase TAO1 (Homo sapiens); conditions: at 10 µM
# [6] = biological target: T3, Serine/threonine-protein kinase TAO2 (Homo sapiens) (UniProt Q9UL54); conditions: at 1 µM
# T3 sequence (whole entry): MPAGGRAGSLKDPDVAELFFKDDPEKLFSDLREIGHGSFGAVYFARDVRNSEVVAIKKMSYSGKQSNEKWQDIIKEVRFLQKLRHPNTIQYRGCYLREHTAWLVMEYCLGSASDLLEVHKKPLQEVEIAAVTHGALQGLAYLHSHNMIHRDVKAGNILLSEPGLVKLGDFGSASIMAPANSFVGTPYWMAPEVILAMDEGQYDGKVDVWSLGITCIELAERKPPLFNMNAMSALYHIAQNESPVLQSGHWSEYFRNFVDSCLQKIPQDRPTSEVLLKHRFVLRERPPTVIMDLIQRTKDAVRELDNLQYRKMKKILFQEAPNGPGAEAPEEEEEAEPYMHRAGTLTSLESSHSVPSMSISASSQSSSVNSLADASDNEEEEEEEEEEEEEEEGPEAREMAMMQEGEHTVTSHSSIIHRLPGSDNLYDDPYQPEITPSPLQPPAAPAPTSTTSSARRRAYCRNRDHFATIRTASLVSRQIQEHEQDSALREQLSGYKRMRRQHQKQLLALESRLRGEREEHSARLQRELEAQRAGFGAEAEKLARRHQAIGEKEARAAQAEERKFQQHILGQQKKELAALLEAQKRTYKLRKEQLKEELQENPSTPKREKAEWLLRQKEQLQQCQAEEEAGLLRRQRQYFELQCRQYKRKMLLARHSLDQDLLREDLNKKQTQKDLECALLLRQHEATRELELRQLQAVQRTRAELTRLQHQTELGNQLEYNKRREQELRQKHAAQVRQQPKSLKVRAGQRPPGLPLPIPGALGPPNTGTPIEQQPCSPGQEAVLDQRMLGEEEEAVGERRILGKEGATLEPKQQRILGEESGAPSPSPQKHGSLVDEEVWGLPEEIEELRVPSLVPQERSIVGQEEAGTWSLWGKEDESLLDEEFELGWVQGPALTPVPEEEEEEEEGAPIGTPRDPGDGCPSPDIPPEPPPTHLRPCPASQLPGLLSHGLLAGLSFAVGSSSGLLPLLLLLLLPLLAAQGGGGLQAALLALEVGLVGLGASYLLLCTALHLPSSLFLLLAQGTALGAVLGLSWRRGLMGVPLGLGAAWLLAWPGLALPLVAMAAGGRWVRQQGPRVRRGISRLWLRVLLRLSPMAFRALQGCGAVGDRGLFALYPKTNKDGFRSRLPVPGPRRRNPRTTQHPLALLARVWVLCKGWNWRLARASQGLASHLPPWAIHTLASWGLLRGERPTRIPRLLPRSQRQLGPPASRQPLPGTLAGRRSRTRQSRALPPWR
# [7] = biological target: T3, Serine/threonine-protein kinase TAO2 (Homo sapiens); conditions: at 10 µM
# [8] = biological target: T4, Serine/threonine-protein kinase TAO3 (Homo sapiens) (UniProt Q9H2K8); conditions: at 1 µM
# T4 sequence (whole entry): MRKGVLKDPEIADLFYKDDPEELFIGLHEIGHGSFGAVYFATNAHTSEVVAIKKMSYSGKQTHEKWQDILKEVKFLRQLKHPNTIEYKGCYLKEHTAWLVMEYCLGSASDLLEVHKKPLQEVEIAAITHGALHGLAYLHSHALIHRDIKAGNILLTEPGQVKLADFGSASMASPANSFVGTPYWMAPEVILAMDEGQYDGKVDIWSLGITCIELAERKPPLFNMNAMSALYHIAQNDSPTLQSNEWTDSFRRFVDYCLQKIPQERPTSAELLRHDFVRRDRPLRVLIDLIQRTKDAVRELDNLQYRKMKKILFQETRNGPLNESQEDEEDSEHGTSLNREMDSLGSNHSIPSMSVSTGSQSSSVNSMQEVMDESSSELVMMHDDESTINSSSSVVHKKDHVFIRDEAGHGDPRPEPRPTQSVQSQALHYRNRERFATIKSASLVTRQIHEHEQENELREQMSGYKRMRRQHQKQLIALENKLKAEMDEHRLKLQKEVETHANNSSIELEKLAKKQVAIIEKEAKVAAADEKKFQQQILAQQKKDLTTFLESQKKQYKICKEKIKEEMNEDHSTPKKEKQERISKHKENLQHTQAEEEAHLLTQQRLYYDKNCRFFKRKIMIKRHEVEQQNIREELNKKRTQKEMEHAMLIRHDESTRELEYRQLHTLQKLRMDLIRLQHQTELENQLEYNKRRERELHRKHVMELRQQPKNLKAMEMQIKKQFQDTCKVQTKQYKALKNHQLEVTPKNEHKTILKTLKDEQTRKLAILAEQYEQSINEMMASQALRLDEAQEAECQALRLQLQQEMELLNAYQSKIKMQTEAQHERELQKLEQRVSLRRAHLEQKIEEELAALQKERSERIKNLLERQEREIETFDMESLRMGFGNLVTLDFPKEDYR
# [9] = biological target: T4, Serine/threonine-protein kinase TAO3 (Homo sapiens); conditions: at 10 µM
# [10] = biological target: T5, Serine/threonine-protein kinase TBK1 (Homo sapiens) (UniProt Q9UHD2); conditions: at 1 µM
# T5 sequence (whole entry): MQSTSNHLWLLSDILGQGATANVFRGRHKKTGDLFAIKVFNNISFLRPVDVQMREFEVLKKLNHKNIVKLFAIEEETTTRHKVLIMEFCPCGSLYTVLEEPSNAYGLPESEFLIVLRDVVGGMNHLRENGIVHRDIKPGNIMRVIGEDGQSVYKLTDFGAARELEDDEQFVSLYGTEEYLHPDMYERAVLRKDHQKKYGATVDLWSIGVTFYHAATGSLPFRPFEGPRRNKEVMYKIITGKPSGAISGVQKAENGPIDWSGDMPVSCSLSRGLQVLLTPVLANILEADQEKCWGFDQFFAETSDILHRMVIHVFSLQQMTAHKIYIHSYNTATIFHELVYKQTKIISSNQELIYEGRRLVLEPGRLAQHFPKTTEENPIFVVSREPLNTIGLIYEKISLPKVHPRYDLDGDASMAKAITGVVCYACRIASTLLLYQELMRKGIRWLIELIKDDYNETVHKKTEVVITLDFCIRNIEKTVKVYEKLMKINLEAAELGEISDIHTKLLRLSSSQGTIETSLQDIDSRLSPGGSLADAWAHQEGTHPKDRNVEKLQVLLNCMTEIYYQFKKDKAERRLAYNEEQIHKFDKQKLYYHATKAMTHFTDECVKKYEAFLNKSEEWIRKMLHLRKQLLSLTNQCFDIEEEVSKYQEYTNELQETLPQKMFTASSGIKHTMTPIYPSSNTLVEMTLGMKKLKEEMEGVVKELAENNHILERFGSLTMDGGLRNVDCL
SMILES,residual activity [1] [%],residual activity [2] [%],residual activity [3] [%],residual activity [4] [%],residual activity [5] [%],residual activity [6] [%],residual activity [7] [%],residual activity [8] [%],residual activity [9] [%],residual activity [10] [%]
O=c1cc(-c2cccc3c2Sc2ccccc2S3)oc(N2CCOCC2)c1,90,101,89,107,80,93,90,94,82,99
Cc1ccc(NC2=CC(=O)c3sc(C)nc3C2=O)cc1,113,86,89,91,77,95,88,94,93,77
Nc1ccc2ncnc(NCCc3ccc(Oc4ccccc4)cc3)c2c1,78,92,72,103,88,90,91,110,92,94
Cn1cnc2cc3c(Nc4cccc(Br)c4)ncnc3cc21,86,98,106,,73,98,98,94,93,83
Oc1n[nH]c2nnc(-c3c(-c4ccccc4)nn4ccccc34)cc12,105,87,74,83,79,98,96,89,90,67
Cc1cncc2cccc(S(=O)(=O)N3CCCN(C(=O)CN)C[C@H]3C)c12,85,88,83,81,28,,,93,65,68
COc1cc2ncnc(Nc3ccc(NC(=O)c4ccccc4)cc3)c2cc1OC,88,107,96,,94,98,83,102,84,96
O=C1c2ccccc2-[n+]2ccc3c([nH]c4ccccc43)c21,90,93,82,96,86,,90,89,90,58
COc1cc2ncc(-c3ccccc3)nc2cc1OC,100,98,82,,91,,,,,91
O=c1c2ccccc2[nH]c(=S)n1CCN1CCC(=C(c2ccc(F)cc2)c2ccc(F)cc2)CC1,68,97,83,109,88,107,79,109,86,91
CN(C)CCCn1cc(C2=C(c3c[nH]c4ccccc34)C(=O)NC2=O)c2ccccc21,57,103,64,,53,101,49,88,27,80
Nc1nc(Nc2ccc(S(N)(=O)=O)cc2)nn1C(=S)Nc1c(F)cccc1F,3,9,2,0,1,2,3,0,2,-1
O=C1Nc2ccc(Br)cc2/C1=C\c1cc2c([nH]1)CCCC2,100,,,104,98,111,,,,59
Cn1nc2c3c(cccc31)C(=O)c1ccccc1-2,100,87,46,94,88,,95,91,90,67
c1ccc(-c2n[nH]cc2-c2ccnc3ccccc23)nc1,,91,71,107,95,103,86,91,84,71
O=C1NC(=O)c2cc(Nc3ccc(F)cc3)c(Nc3ccc(F)cc3)cc21,78,83,,83,39,63,21,79,37,69
Cc1nc(-c2ccccc2)c(-c2ccncc2)o1,116,103,97,103,79,120,108,107,101,102
Cc1cc2ncc(-c3ccccc3)nc2cc1C,108,96,95,109,101,106,91,100,101,86

# — ChEMBL document CHEMBL2218924, “A broad activity screen in support of a chemogenomic map for kinase signalling research and drug discovery” (Biochem J, 2013)
